# Results: PubChem BioAssay AID1030 (National Center for Advancing Translational Sciences (NCATS), 2008)
# Among all 220,000 compounds or so, about 16,000 (7.3%) were called active. A call without a number means that no potency is given here. Another 25% or so got no clear call; they are omitted. This excerpt belongs to a sample that is enriched for actives. Values without a mark were called inactive. Calls come from the whole dose curve; as a rule, active = well fitted inhibition curve with a large enough effect (not every such curve was filed as active); inconclusive = small, poorly fitted or top-dose-only effect, or another doubt; inactive = no such curve, though single readings can be large or run the other way.
# Molecular target: Aldehyde dehydrogenase 1A1 (Homo sapiens) (UniProt P00352)
# Sequence (P00352 whole entry, looked up): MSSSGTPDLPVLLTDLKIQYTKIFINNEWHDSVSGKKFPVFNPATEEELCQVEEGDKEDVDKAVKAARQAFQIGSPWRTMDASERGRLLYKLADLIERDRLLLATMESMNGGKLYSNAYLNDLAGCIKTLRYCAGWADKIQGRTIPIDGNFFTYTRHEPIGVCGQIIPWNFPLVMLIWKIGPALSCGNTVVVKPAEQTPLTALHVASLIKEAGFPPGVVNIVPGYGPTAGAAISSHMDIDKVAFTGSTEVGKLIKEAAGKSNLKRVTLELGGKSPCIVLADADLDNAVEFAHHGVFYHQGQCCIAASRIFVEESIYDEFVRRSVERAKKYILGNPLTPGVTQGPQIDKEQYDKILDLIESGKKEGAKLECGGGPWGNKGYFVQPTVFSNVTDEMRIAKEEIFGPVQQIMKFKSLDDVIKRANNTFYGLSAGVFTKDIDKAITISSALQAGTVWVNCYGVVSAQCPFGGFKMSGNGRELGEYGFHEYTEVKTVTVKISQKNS
# Test: qHTS Assay for Inhibitors of Aldehyde Dehydrogenase 1 (ALDH1A1)
# Conditions: Purified ALDH1A1, NADH fluorescence, propionaldehyde substrate; series mostly up to 75.3 µM
# Potency is the fitted concentration of half-maximal effect.
row,SMILES,Potency
1,Cc1ccn(C(CC(=O)c2ccc(Br)cc2)C(=O)O)n1 (stereo not given),inactive
2,CC1=C(C/C=C(\C)CCCC(C)CCCC(C)CCCC(C)C)C(=O)c2ccccc2C1=O (stereo not given),inactive
3,Cn1ccc(=NC=C(C#N)C#N)c2ccccc21,inactive
4,CCCCOc1ccc(N(CC(=O)NC(C)C)C(=O)CCC(=O)Nc2ccccn2)cc1,inactive
5,COC(=O)CCNc1ccc2c(c1)OCCO2,inactive
6,NC(=O)c1ccccc1N(Cc1ccccc1)S(=O)(=O)c1ccccc1,inactive
7,CCOC(=O)c1c(C)oc2cc(Br)c(OCC(N)=O)cc12,inactive
8,CS(=O)(=O)c1ccc2nc(NC(=O)C3C4C=CC(C4)C3C(=O)O)sc2c1 (stereo not given),5.62 µM (active)
9,O=C(COC(=O)Cc1ccc(F)cc1)Nc1cc(S(=O)(=O)N2CCOCC2)ccc1N1CCCC1,inactive
10,O=C(NCc1ccco1)c1cc2sccc2n1Cc1ccc(F)cc1,inactive
11,CCc1ccccc1NC(=O)Cc1cn(C)c2ccccc12,inactive
12,Cc1ccc2c(c1)N(C(=O)CCC(=O)N1CCc3ccccc3C1)CCO2,20 µM (active)
13,CCc1nnc(NC(=O)Cc2cccs2)s1,inactive
14,O=C(NCCc1ccccn1)c1cccnc1Oc1ccc(Cl)cc1,inactive
15,CS(=O)(=O)N(CC(=O)NCc1ccco1)c1ccc2c(c1)OCO2,inactive
16,CCN(CC)CCN1C(=O)C(=O)/C(=C(/O)c2ccc(OC)c(OC)c2)C1c1ccccn1 (stereo not given),28.2 µM (active)
17,CCCC(=O)N1CCc2[nH]c3ccccc3c2C1,inactive
18,CCOC(=O)N1CCN(CC(=O)Nc2cc(C)nn2-c2nc3ccccc3s2)CC1,15.8 µM (active)
19,CCC1(C)Cc2c(sc3nc(SC)[nH]c(=O)c23)CO1 (stereo not given),inactive
20,O=C(NCc1cccnc1)c1cccc(-c2cc3ccccc3oc2=O)c1,inactive
21,CCn1c(SCc2cc(=O)n3ccsc3n2)nc2ccccc21,inactive
22,COc1ccc(CN(C)C(=S)Nc2ccc(Cl)cc2Cl)cc1,inactive
23,COc1ccc(S(=O)(=O)NC(CC(=O)NCc2ccccc2OC)c2ccco2)cc1 (stereo not given),10 µM (active)
24,COc1ccc(/C(=N\O)c2nccc3cc(OC)c(OC)cc23)cc1OC,inactive
25,C=CCn1c(CCNC(=O)c2ccccc2F)nnc1SCC(=O)Nc1ccc(OC)cc1,inactive
26,Cc1ccc(OCC(=O)N2CCN(C(=O)c3cccnc3)CC2)cc1,inactive
27,COc1ccc(C2(CNC(=O)Cc3ccc(OC)c(OC)c3)CCCC2)cc1,inactive
28,CCCCN(CC)CCNC(=O)c1[nH]c(C)c(C(C)=O)c1C,10 µM (active)

row,SMILES,Potency
1,CSc1nc(N)c(C#N)c(-c2ccccc2Cl)c1C#N,14.1 µM (active)
2,Cn1c(-c2ccccc2)c[n+]2c1CCCCC2,inactive
3,CC(CC(=O)C1C(C)C=CCC1(C)C)NNC(N)=O (stereo not given),inactive
4,CCSc1ncnc2c(C#N)c3n(c12)CCCCC3,12.6 µM (active)
5,CCc1cccc(C)c1NC(=S)N(CCCN1CCN(C)CC1)Cc1cccs1,inactive
6,Cn1cccc1/C=C1\SC(=O)N(CC(=O)Nc2ccc(F)cc2)C1=O,inactive
7,NC(=O)C[n+]1cccc(C(N)=O)c1,inactive
8,CCOC(=O)CSC1=C(C#N)C(c2sccc2C)CC(=O)N1 (stereo not given),inactive
9,COc1ccc(N2C(=O)C(CC(=O)Nc3ccc(F)cc3)N(CCc3cccs3)C2=O)cc1 (stereo not given),inactive
10,O=P(O)(O)C(O)c1ccc2ccccc2c1 (stereo not given),inactive
11,NNC(=O)c1cnn(-c2ccccc2)c1C(F)(F)F,11.2 µM (active)
12,O=C(CSc1ncn[nH]1)NCc1ccc2c(c1)OCO2,inactive
13,C1CC1Cc1noc(CN2CCN(CC3CC3)CC2)n1,inactive
14,CSc1ncccc1C(=O)Nc1nc2ccc(F)cc2s1,inactive
15,O=C(c1cccnc1)N(c1cc2sc(=O)oc2c2ccccc12)S(=O)(=O)c1ccccc1,10 µM (active)
16,COc1cc(C)c(Cl)cc1S(=O)(=O)n1ccnc1,inactive
17,CC[C@@]12C=C(/C=C/c3ccccc3)[C@](CC)(C1)[C@H](c1ccccc1)CC2=O,inactive
18,O=c1oc(-c2ccco2)nc2sc3c(c12)CCCCC3,inactive
19,COC(=O)c1c(C)oc2ccc(N(C(=O)Oc3ccccc3)S(=O)(=O)c3ccccc3)cc12,inactive
20,O=C(NCc1ccccn1)c1cc(Br)ccc1Cl,inactive
21,CCOc1ccccc1C(=O)NCCCn1ccnc1,inactive
22,COc1cc(NC(=O)COc2ccccc2Cl)ccc1NC(=O)C(C)C,inactive
23,COc1ccc(CCNC(=O)c2cc3sccc3n2C)cc1OC,inactive
24,COCC(C)NC(=O)CSc1nc2nn(-c3ccccc3)c(=O)c-2c2n1CCCCC2 (stereo not given),inactive
25,CCOC(=O)c1ccc(N2C(=O)CC(Sc3nc(O)c(CC)c(=O)[nH]3)C2=O)cc1 (stereo not given),10 µM (active)
26,CC(C)NC(=O)NCCCCCCS(C)=O (stereo not given),inactive
27,O=C(CN1CCN(c2ccc(O)cc2)CC1)Nc1cc(S(=O)(=O)N2CCOCC2)ccc1Cl,25.1 µM (active)
